Assay outcomes deposited in PubChem BioAssay by several laboratories.
Shown are actives, neighbours in structure and some others; about 6.6% of the full set was active somewhere.
Mdm2-MdmX inh – disrupts the human Mdm2-MdmX interaction; O15151+Q00987; SaOS-2 split-luciferase Mdm2/MdmX complementation, luminescence; inhibition, % at 8 µM; hit rate 3% among 330,000;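 active = inhibition of at least 50% at 8 µM in the primary screen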
Target sequence (O15151 whole entry, looked up): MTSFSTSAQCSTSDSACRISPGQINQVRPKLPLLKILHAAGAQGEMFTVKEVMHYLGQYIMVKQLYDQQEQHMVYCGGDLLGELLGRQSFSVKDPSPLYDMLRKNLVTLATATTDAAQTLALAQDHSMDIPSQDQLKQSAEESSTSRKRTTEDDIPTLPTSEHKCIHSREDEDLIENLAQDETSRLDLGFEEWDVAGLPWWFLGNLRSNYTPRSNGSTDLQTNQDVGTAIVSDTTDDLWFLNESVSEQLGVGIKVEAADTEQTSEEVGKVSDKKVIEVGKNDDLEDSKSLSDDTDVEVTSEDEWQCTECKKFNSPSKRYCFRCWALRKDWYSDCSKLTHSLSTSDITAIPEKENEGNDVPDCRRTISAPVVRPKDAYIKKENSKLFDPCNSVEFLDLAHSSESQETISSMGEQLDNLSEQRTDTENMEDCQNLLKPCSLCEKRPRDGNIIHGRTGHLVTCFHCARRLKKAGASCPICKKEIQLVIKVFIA
Target sequence (Q00987 whole entry, looked up): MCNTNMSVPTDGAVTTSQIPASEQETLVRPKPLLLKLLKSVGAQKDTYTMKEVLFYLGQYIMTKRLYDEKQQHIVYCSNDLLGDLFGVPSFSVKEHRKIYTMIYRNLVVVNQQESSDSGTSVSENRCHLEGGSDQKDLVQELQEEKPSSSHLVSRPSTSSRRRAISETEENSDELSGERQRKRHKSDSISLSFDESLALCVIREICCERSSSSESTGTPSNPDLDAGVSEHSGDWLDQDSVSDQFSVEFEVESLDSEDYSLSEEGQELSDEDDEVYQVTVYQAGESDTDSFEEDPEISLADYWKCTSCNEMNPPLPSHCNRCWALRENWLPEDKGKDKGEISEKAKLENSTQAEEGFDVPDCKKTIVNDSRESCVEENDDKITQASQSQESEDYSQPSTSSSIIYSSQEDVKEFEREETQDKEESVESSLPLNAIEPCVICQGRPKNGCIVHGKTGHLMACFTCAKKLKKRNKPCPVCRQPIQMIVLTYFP
CSC inhib – blocks cancer stem cells; AID 2717; cancer stem cell-like cells viability, luminescence; inhibition, % at 7.5 µM; hit rate 1.1% among 300,000; in the data active = inhibition above about 75%; tested in HMLE shEcad cells
MPTP inh – permeability transition pore inhibition; isolated mouse mitochondria, Ca2+ swelling absorbance, 30 min; inhibition, % at 10 µM; hit rate 1.4% among 360,000;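 active = inhibition of 50% or more, scaled per plate between neutral and stimulator controls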;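 also: 0% = DMSO wells given calcium and 100% = 1 mM EGTA wells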
Beta cell apopt – blocks beta cell apoptosis; INS-1E cytokine-induced death, ATP luminescence, 48 h; percent of positive-control rescue, neutral wells zero; protection from apoptosis, % (no concentration beside the values); hit rate 0.8% among 300,000; AID 435005;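 active = Every replicate reaches about 75%, or at least half do and their mean reaches it too, limit read from the data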;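 also: 0% = cytokine-treated negative control wells and 100% = positive control rescue; higher means more ATP so stronger rescue from cytokine killing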
GRIN3A LBD mod – modulators (binders) of human NR3A ligand-binding domain | AID 1259313 | hit rate 2.5% among 340,000 | Tm shift relative to glycine control, % at 25 µM | NR3A LBD differential scanning fluorimetry, Tm shift; 0% = protein alone, 100% = glycine-bound protein;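 active = melting temperature shift of at least 10% of the positive control shift, at one fixed dose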
Gli-Sufu antag – antagonists of Gli-Sufu signaling. hit rate 0.74% among 340,000. Sufu-KO-LIGHT fibroblasts, Gli luciferase reporter luminescence. AID 588413. inhibition, % at 5 µM;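 active = inhibition above about 55%, limit read from the data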;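 also: 0% = DMSO-treated cells and 100% = wells with medium but no cells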
Rh123 counter – Rhodamine 123 counter-screen of mitochondrial pore hits; shares compounds with MPTP inh; isolated mitochondria, membrane potential, Rhodamine 123 fluorescence; inhibition, % at 10 µM; hit rate 78% among 5,000; in the data active = inhibition above about 22%;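 also: 0% = DMSO vehicle and 100% = positive control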
MPTP swell DR – dose response confirmation of mitochondrial permeability transition pore inhibitors. shares compounds with MPTP inh. IC50, µM. isolated mitochondria swelling, absorbance. AID 651561. hit rate 58% among 780; in the data active = IC50 below about 20 µM
MPTP counter DR – active in counter-screen for permeability transition pore inhibitors; isolated mitochondria counterscreen, fluorescence read-out; hit rate 49% among 780; shares compounds with MPTP inh; IC50, µM; in the data active = IC50 below about 80 µM
Active calls of the source: *; i = inactive; . = no result given.

SMILES | Mdm2-MdmX inh | CSC inhib | MPTP inh | Beta cell apopt | GRIN3A LBD mod | Gli-Sufu antag | Rh123 counter | others
O=C(N/N=C/c1cc(Br)ccc1O)Nc1ccccc1 | 27 | -6 | 99* | -11 | 28* | -9 | 65*
O=C(Nc1csc([N+](=O)[O-])c1)Nc1c(Cl)cccc1Cl | 30 | 14 | 67* | -15 | -1 | 6 | 88*
CCOC(=O)c1cnc(SCC(=O)Nc2cc(OC)cc(OC)c2)nc1N | 34 | 1 | 87* | 3 | 7 | 6 | 49*
O=C(CCN1C(=O)/C(=C\c2ccccc2)SC1=S)NNC(=O)c1ccncc1 | -21 | 1 | 53* | 2 | -1 | 3 | 4 | MPTP swell DR=>100;MPTP counter DR=>80
COc1ccc(C(=O)COC(=O)c2cc(=O)c3ccccc3o2)c(OC)c1 | . | . | -1 | . | . | . | .
O=C1NC(=S)S/C1=C\c1ccc(SCc2ccccc2)o1 | . | 76* | 78* | 8 | -5 | 7 | 62*
CC1(C)Cc2c(sc(NC(=O)Cc3ccccc3)c2C#N)C(C)(C)N1 | . | . | 0 | . | . | . | .
O=c1cc(C(F)(F)F)nc(SCc2cccc3ccccc23)[nH]1 | 5 | 32 | 78* | -2 | 5 | 4 | 85*
COCCN(Cc1cc2cc3c(cc2nc1Cl)OCO3)C(=O)Nc1ccc(F)cc1 | 23 | -10 | 12 | 63 | 0 | 33 | .
COc1ccc(C(CCNCc2ccccc2)c2ccc(F)cc2)cc1 (stereo not drawn) | 46 | 11 | 2 | 15 | -2 | 23 | .
CCCCn1c(SCC(=O)c2ccc(O)c(O)c2)nc2ccsc2c1=O | 30 | 30 | 52* | -2 | 25* | 10 | 30*
CCOc1ccc(NC(C(=O)Nc2cccc(C(C)=O)c2)c2ccccc2)cc1 (stereo not drawn) | 16 | 2 | 5 | -3 | -8 | -9 | .
CCc1ccc(OCC(=O)NNC(=O)c2cnccn2)c(Br)c1 | 21 | -7 | -1 | 1 | 6 | 1 | .
Cc1ccc(C)c(OCC(=O)NCC(C)C)c1C | 19 | 9 | -1 | -4 | -3 | -1 | .
CCN(CC)CCN1C(=O)c2ccccc2NC1c1ccc(F)cc1 (stereo not drawn) | -2 | -3 | -2 | -4 | -2 | 41 | .
Fc1cccc2sc(Nc3nc4c(F)cccc4s3)nc12 | -38 | -2 | 56* | . | 9 | -21 | 69*
CCCC(=O)Nc1ccc(-c2ccc(NC(=O)CCC)cc2)cc1 | 5 | -2 | -1 | -3 | -6 | -6 | .
c1ccc(CC[C@@H]2CC[C@@H](CCc3ccccc3)N2)cc1 | 4 | 35 | 69* | -1 | -3 | 19 | -5 | MPTP swell DR=10*;MPTP counter DR=>80
CC(NC(=O)C(NS(=O)(=O)c1cccc2nsnc12)C(C)C)c1ccccc1 (stereo not drawn) | -11 | 2 | 0 | -6 | 1 | 2 | .
CC(C)CSC1=NSC2=NC(=O)/C(=C\c3cccs3)C(=N)N12 | -13 | 40 | 100* | 20 | 11* | -27 | 93*
CCSc1nsc(NC(=O)Nc2ccccc2F)n1 | -49 | 7 | 66* | 19 | -2 | -38 | 87*
Cn1c(=O)c2c([nH]c(=S)n2Cc2ccc(Cl)cc2)n(C)c1=O | -3 | -15 | -1 | -4 | 2 | 3 | .
COc1ccc(-c2n(CC(=O)OC3CC(C)CCC3C(C)C)c3ccccc3[n+]2C)cc1 (stereo not drawn) | . | . | 50* | . | 6 | 86* | 94*
COc1ccc(C2SCC(=O)N2CCc2ccc(OC)c(OC)c2)cc1 (stereo not drawn) | 31 | 41 | 71* | 24 | 1 | 6 | 33*
CC1=C(C(=O)N2CCCCCC2)CC(CC(=O)NCCN2CCOCC2)C(=O)N1Cc1ccccc1 (stereo not drawn) | . | . | -1 | . | . | . | .
SMILES | Mdm2-MdmX inh | CSC inhib | MPTP inh | Beta cell apopt | GRIN3A LBD mod | Gli-Sufu antag | Rh123 counter | others
O=C(Nc1ccc(Cl)c(Cl)c1)c1ccc(Cn2cc(Cl)cn2)cc1 | . | . | 54* | . | 24* | -35 | 87*
C[N+](C)(C)CCCCCCCCCC[N+](C)(C)C | -5 | -14 | -1 | -1 | -2 | -6 | .
O=C(CN1C(=O)/C(=C2/SC(=S)N(CCS(=O)(=O)O)C2=O)c2ccccc21)Nc1cccc(C(F)(F)F)c1 | 3 | -1 | -1 | -2 | 8 | -1 | .
N=c1c(S(=O)(=O)c2ccc(Cl)cc2)cc2c(=O)n3ccccc3nc2n1CCN1CCOCC1 | 16 | -1 | 60* | -3 | 2 | 12 | 18 | MPTP swell DR=>100;MPTP counter DR=>80
Cc1cc(-c2onc(C)c2C(=O)N/N=C/c2ccccc2)no1 | 24 | -12 | 2 | -1 | 1 | 4 | .
CN1/C(=C/c2cc[n+](C)c3ccccc23)C=Cc2ccccc21 | . | . | 75* | . | 0 | 89* | 59*
O=C1NC(=S)SC1=Cc1ccccc1Cl | . | . | 90* | . | -5 | 6 | 91*
CCOC(=O)CSc1nnc(NCC(=O)OC(C)C)c(=O)[nH]1 | 1 | -2 | 63* | -7 | -1 | -5 | -2 | MPTP swell DR=>100;MPTP counter DR=>80
O=S(=O)([N-]c1nc2ccccc2nc1-n1cc[n+](Cc2ccccc2)c1)c1ccc(Cl)cc1 | 28 | -4 | 6 | 3 | -1 | 1 | .
CSc1ncnc2c1ncn2CCCNc1ccc(C)c(C)c1 | . | . | 0 | . | . | . | .
COC(=O)c1scc(C#N)c1N/N=C(\C#N)S(=O)(=O)c1ccc(Cl)cc1 | 41 | 44 | 67* | -6 | 5 | 2 | 84*
CCN(CC)C(=S)SCc1csc(CC(=O)Nc2ccccc2C)n1 | 16 | -4 | 0 | . | 1 | 12 | .
Nc1c2c(nc3sc4c(c13)CCCC4)CCCCCC2 | -16 | 54 | 86* | 49 | -1 | 6 | 103*
O=C(CCN1C(=O)/C(=C/c2ccccc2)SC1=S)NCCCN1CCOCC1 | -11 | 42 | 74* | -7 | -3 | 1 | 4 | MPTP swell DR=i;MPTP counter DR=63*
COc1ccc(S(=O)(=O)NCc2ccccn2)cc1NC(=O)c1ccc(Cl)cc1 | 40 | -7 | 0 | . | 0 | 1 | .
COc1ccc(NC(=O)c2cccc(N3C(=O)C4C5C=CC(C5)C4C3=O)c2)cc1Cl (stereo not drawn) | 16 | 1 | 2 | 26 | -4 | 11 | .
O=C(C1CC1)N1CCC(c2nc(-c3ccc(S(=O)(=O)NCC4CCCO4)cc3)no2)CC1 (stereo not drawn) | 9 | 19 | 66* | 7 | -3 | 20 | 16 | MPTP swell DR=i;MPTP counter DR=46*
O=C(O)c1ccc(CN(c2ccccn2)S(=O)(=O)c2ccccc2)cc1 | 1 | . | 0 | . | 1 | 36 | .
